Source: PubChem BioAssay AID1159580 (chemical genetic matrix, 2015)
In all, about 5,500 compounds went through this assay and about 2,000 (36%) were called active. Not shown: some 18% with an inconclusive outcome. No stated cut-off is given here; in the data, active means normalized growth mostly below about 0.91 (no sharp cut-off); inconclusive means no clear call, values can overlap the other calls; inactive means mostly above about 0.92. This is one part of the list.

Assay: chemical genetic growth profiling, strain panel (AID 1159580);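 further: tested at 20 µM; growth read once vehicle control cultures reached saturation at 30 °C; 1 = growth at the plate median or of vehicle wells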
Details: S. cerevisiae deletion strains, growth OD

Measured: normalized growth

CCN(CC)CCOCCOC(=O)C(CC)(CC)c1ccccc1
inactive: locus YHR030C, strain SLT2, stronger effect = lower value 0.99 | locus YHR079C, strain IRE1, stronger effect = lower value 1.01 | locus YJL095W, strain BCK1, stronger effect = lower value 0.988 | locus YJR066W, strain TOR1, stronger effect = lower value 0.902 | locus YLR113W, strain HOG1, stronger effect = lower value 1.03 | locus YNL183C, strain NPR1, stronger effect = lower value 0.908 | locus YOR231W, strain MKK1, stronger effect = lower value 0.993 | locus YPL256C, strain CLN2, stronger effect = lower value 0.972
